# Compound activity deposited in PubChem by National Center for Advancing Translational Sciences (NCATS).
# Sampled rows, rich in hits. Any-hit rate of the full collection: about 11%.
# Tau fibril FP = blocks human tau fibril formation measured by polarization. P10636. K18 P301L tau heparin fibrillization, Alexa594 FP, 6 h. Potency, µM (titrated, usually from 57.7 µM), inactives show top-dose activity, negative = inhibition, actives largely listed as inhibitors. actives 0.39% (n = 280,000). AID 1468; note: potency is the fitted concentration of half-maximal effect; nearly all actives have a fitted effect of over 55% in size
# Target sequence (P10636 561-689 P618L limits assumed): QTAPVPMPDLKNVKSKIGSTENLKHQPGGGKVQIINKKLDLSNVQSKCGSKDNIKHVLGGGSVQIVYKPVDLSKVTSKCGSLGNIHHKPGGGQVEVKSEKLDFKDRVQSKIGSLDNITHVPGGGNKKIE
#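 Recombinant K18 P301L […], labeled with Alexa 594 at 0.24 uM over 15 uM unlabeled; heparin inducer 20 uM final; 37 C, 6 hr; FP endpoint.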
# Tau fluor cs = counter-screen for tau fibril formation inhibitors; tau K18 P301L Alexa594 fluorescence, heparin fibrillization; Potency, µM (series often up to 57.7 µM), inactives show at the highest dose activity change, negative = decrease; actives 0.93% (n = 280,000); AID 1463; note: potency is the fitted concentration of half-maximal effect; nearly all actives have a fitted effect of over 55% in size
#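 Human tau K18 P301L (15 uM unlabeled, 0.24 uM Alexa 594-labeled) in 100 mM sodium acetate pH 7 with 20 uM heparin, 6 hr at 37 C. ThT 30 uM added, 1 hr ambient; Alexa 594 FP and total fluorescence read at 555/632 nm.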
# G9a inh = G9a (human) methyltransferase inhibition; G9a H3K9 monomethylation, AlphaScreen, 2 h; AID 504332; actives 8.8% (n = 350,000); Q96KQ7; Potency, µM (doses to about 102 µM), without a hit: top-dose activity, negative = inhibition, actives largely listed as inhibitors; note: potency is the fitted concentration of half-maximal effect; nearly all actives have a fitted effect of over 75% in size
# Target sequence (Q96KQ7 913-1193 limits assumed): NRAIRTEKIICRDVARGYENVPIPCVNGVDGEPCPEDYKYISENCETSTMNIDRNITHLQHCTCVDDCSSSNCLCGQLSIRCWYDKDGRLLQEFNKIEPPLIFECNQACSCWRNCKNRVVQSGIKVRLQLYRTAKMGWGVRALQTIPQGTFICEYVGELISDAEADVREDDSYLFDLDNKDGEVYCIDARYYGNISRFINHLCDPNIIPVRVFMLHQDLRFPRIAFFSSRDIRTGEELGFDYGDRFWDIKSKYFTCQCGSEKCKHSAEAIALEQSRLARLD
#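 Step 1: enzyme (final 20 nM) with compound, 15 min RT. Step 2: substrate peptide 500 nM and SAM 20 uM, 2 h RT. Step 3: anti-H3K9me1 antibody and AlphaScreen beads, 10 min, then plate read.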
# Tau fibril ThT = inhibitors of human tau fibril formation, thioflavin T binding; P10636; recombinant tau K18 P301L (four-repeat tau fragment), heparin-induced fibrillization, ThT fluorescence; Potency, µM (highest dose often 57.4 µM), for the others: at the highest dose activity, negative = inhibition, most hits filed as inhibitors; actives 2.1% (n = 270,000); note: potency is the fitted concentration of half-maximal effect; nearly all actives have a fitted effect of over 55% in size
#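 Recombinant human tau K18 fragment […] carrying P301L, 15 uM unlabeled plus 0.24 uM Alexa 594-labeled, was fibrillized with 20 uM heparin in 100 mM sodium acetate pH 7 for 6 hr at 37 C; 30 uM ThT fluorescence read after 1 hr.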
# Sfp inh = inhibitors of Bacillus subtilis Sfp phosphopantetheinyl transferase. Biochemical Sfp PPTase activity, qHTS. Potency, µM, for the others: largest response in the series, negative = inhibition, actives largely listed as inhibitors. actives 3.5% (n = 310,000). Q9F4F7;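 note: the enzyme is Sfp with the accession as filed and its product quenches rhodamine fluorescence; potency is the fitted concentration of half-maximal effect; 0% = enzyme reaction without inhibitor and -100% = no enzyme wells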
#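 Sfp 15 nM + cpd, 15 min RT; start w/ rhodamine-CoA 5 uM, BHQ-2-YbbR 12.5 uM (final); 50 mM Hepes pH 7.6, 10 mM MgCl2, 0.01% NP-40, 0.01% BSA; read 525/598 nm at 0 and 30 min.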
# FBPA coupling cs = inhibits coupling enzyme system, counter-screen for aldolase hits; coupling enzyme system counterscreen, AmpLite Red fluorescence; activity change, negative = inhibition, % at 58.2 µM, hits read low; actives 0.67% (n = 290,000); AID 2472; in the data active = activity change below about -30%
#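 Fluorescence at 525 nm excitation and 598 nm emission measured inhibition of the coupled detection system without aldolase. Compounds (at 57.5 uM final) were preincubated 10 min at room temperature with coupling enzyme reagent before a 20 min substrate/AmpLite Red step.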
# Starred values were filed as active, the others as inactive; ? = inconclusive; . = no result given; ! = a repeat was not active; [ ] = dose if it differs, or a comment. Unless noted, calls come from the whole dose curve; as a rule, active = well fitted curve in the direction sought with a large enough effect; inconclusive = small, poorly fitted or top-dose-only effect, or another doubt; inactive = no such curve, though single readings can be large; an effect the other way counts as inactive or inconclusive. Unless noted, % is set by controls: 0 for no effect and ±100 for the full control effect.
SMILES,Tau fibril FP,Tau fluor cs,G9a inh,Tau fibril ThT,Sfp inh,FBPA coupling cs
CC1c2cc3c(cc2CCN1CC(=O)Nc1ccc(S(=O)(=O)N2CCCC2)cc1)OCCCO3 (centres undefined),.,.,71µM*,.,1%,-13
CCOC(=O)c1cncc(O)c1,-5%,-4%,14%,2%,8%,-1
COc1cc(C2NC(=O)N(C)C3=C2C(=O)CCC3)cc(OC)c1OC (centres undefined),1%,-3%,-9%,-2%,6%,-2
O=S(=O)(c1ccc(SCc2ccccc2)nc1)N1CCCCC1,.,.,-21%[12.7 µM],.,.,.
O=c1cc(O)n(-c2ccccc2)c(=S)[nH]1,-10%,-7%,18µM*,?,35µM*,2
Oc1ccc(NCc2cccc(OCc3ccccc3)c2)cc1,?,?,13µM*,28µM*,?,-30*
Cc1nc(SCc2ccc(F)cc2)c2oc3ccccc3c2n1,?,-3%,.,-6%,1%,4
[O-][n+]1cccc2c(Br)cc(Br)c(O)c21,-16%,-26%,50µM*,?,-20%,-30
Cc1ccc(OCCNc2cc(N3CCN(CCO)CC3)ccc2[N+](=O)[O-])cc1C,-8%,?,?,16µM*,-28%,-1
Cc1cccc(C)c1OCCn1c(C2CC(=O)N(c3cccc(Cl)c3)C2)nc2ccccc21 (centres undefined),-20%,-11%,-34%[59 µM],-6%,.,.
COc1ccc(-c2nc3c4ccccc4ccn3c2CN2CCCCC2)cc1OC,8%,5%,?,3%,10%,-2
Cc1nc2c(C(=O)N3CCOCC3)cnn2c(C)c1Cc1ccc(Cl)cc1,6%,1%,3%[12.7 µM],-4%,5%,2
O=C(Cn1cnc2c(nnn2Cc2ccccc2F)c1=O)NCc1ccco1,-10%,-9%,.,6%,89µM*,-2
COc1ccc(N2C(=O)[C@@H]3C(c4cccnc4)=NO[C@@H]3C2=O)cc1,-4%,-20%,.,?,79µM*,-3
Cc1ncc(CO)c(/C=N/NC(=S)Nc2ccc(C(C)C)cc2)c1O,-13%,?,-131%[59 µM],?,22µM*,0
CCOC(=O)CSc1nnc(-c2cc(OC)c(OC)c(OC)c2)o1,-6%,-13%,.,-8%,0%,0
CCOC(=O)C(=O)Cc1nc2ccccc2s1,-1%,-12%,50µM*,?,2%,3
COc1cc(C(C#N)N2CCC(c3ccccc3)=N2)ccc1O (centres undefined),1%,-4%,10µM*,.,4%,0
CCN1CCN(C(=O)C2CCN(Cc3cc(Cl)ccc3O)CC2)CC1,5%,3%,10µM*,7%,-12%,2
O=C(NCC(c1cccs1)N1CCOCC1)c1ccccc1NS(=O)(=O)c1ccc(Cl)c([N+](=O)[O-])c1 (centres undefined),-6%,-24%,45µM*,?,20%,8
COc1ccc(-c2nc(SCC(=O)NCc3ccco3)c(-c3ccccc3)[nH]2)cc1OC,?,?,45µM*,-16%,?,-1
O=C(COc1ncnc2c1cnn2-c1ccccc1)Nc1ccc(S(=O)(=O)N2CCCCC2)cc1,18µM*,?,11%[59 µM],5%,9%,0
CNC(=O)/C(C#N)=C/c1cn(CC(=O)OC)c2ccccc12,-5%,-9%,4%,-6%,23%,0
NCCCS(=O)(=O)O,5%,-1%,20%,-7%,5%,0
CCC(C)NC(=O)c1sc2nc(C)c(C(=O)Nc3ccc(C)cc3C)c(-c3ccc(NC(C)=O)cc3)c2c1N (centres undefined),8%,-23%,2%[59 µM],?,.,.
SMILES,Tau fibril FP,Tau fluor cs,G9a inh,Tau fibril ThT,Sfp inh,FBPA coupling cs
CCOC(=O)N1CCN(C(=O)c2ccc(CS(=O)(=O)c3ccccc3OC)o2)CC1,-1%,-11%,22%[59 µM],-7%,79µM*,-1
O=C(c1ccco1)N1CCN(C/C=C/c2ccccc2)CC1,?,?,56µM*,?,-3%,4
CCCCn1c(N)c(N(CCOC)C(=O)c2cc(-c3ccncc3)nc3ccccc23)c(=O)[nH]c1=O,.,.,?,.,11%,.
CCOC(=O)c1ccc(NC(=O)CSc2ccc(-c3sc(C)nc3C)nn2)cc1,?,-14%,9%[59 µM],?,.,.
O=C(Nc1ccc(N2CCCCC2)c(Cl)c1)c1ccc(N2CCOCC2)c([N+](=O)[O-])c1,?,?,-11%[0.501 µM],?,6%,-4
COc1ccc(NC(=S)NCCN2CCC(C)CC2)cc1Cl,-2%,-6%,11µM*,-4%,2.5µM*,-47*
CCOC(=O)C1CCCN(C(=O)COC(=O)C2=COCCO2)C1 (centres undefined),3%,3%,50µM*,-13%,-3%,5
Oc1c(Cl)cc(Cl)cc1CNc1nccs1,.,.,79µM*,.,6%,0
CC(=O)NC(CC(=O)Nc1cccc(S(=O)(=O)N2CCCCC2)c1)c1ccccc1 (centres undefined),-7%,-18%,50µM*,-1%,6%,4
CN(C)CCNC(=O)COc1cccc(Cl)c1,-7%,-8%,22µM*,-12%,-11%,2
O=c1c(-c2ccc([N+](=O)[O-])cc2)coc2c(O)c(O)ccc12,0%,-26%,8.9µM*,.,1%,-6
O=S(=O)(c1ccccc1)N1CCC2(CC1)CN(c1ccccn1)C2,.,.,46%[12.7 µM],.,5%,3
Clc1ccc(-c2c[n+]3c(n2-c2ccccc2)SCC3)cc1,-8%,-1%,56µM*,0%,0%,3
Cc1nccn1CC(=O)N/N=C/c1cc(Br)cs1,6%,-3%,11%[12.7 µM],-4%,-2%,0
CCOc1ccc(NC(=O)CSc2nnc(Cc3cccn3C)n2-c2ccc(F)cc2)cc1,7%,-25%,45µM*,-17%,-1%,-1
Cc1cc(=O)n2nc(N3CCCC(C(=O)Nc4ccc(C)c(C)c4)C3)sc2n1 (centres undefined),.,.,29%,.,-16%,-1
COC(=O)Cc1csc(NCc2ccccc2)n1,.,.,19%,.,-10%,1
COc1ccc2[nH]c(C)c(CCN(Cc3cccs3)C(=S)Nc3ccc(F)cc3)c2c1,-2%,7.9µM*[quencher],?,?,16%,-8
Cn1cc(S(=O)(=O)c2ccccc2)c(=O)c2cc(F)c(N3CCN(c4ccccc4)CC3)cc21,3%,-18%,7%[59 µM],-16%,.,.
Cc1ccccc1-c1nc(CNC(=O)Nc2ccccc2)c(C)o1,-3%,-12%,-9%[59 µM],2%,.,.
Cc1c(C(=O)N(C)c2cccc(C(F)(F)F)c2)sc2nc3n(c(=O)c12)CCCCC3,?,-23%,14µM*,?,.,.
